Source: PubChem BioAssay (EPA / NIEHS)
Inconclusive results are not listed. Calls of active or inactive are those of the source. Rule for the calls, unless noted: active = hit-call score of the fitted dose curve at least 0.9, where 1 is the maximum; inactive = score below 0.9.

Legend:
[1] = BSK_4H_Eotaxin3: BioMAP Diversity Plus: 4H Assay for Eotaxin 3 Biomarker Activity (AID 2283000); details: primary human endothelial cells (HUVEC); actives raise or lower the signal
Outline: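 Endothelial primary cells (human umbilical vein) exposed to compound for 24 h. ELISA detection of Eotaxin-3.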

[2] = read-out: Intercellular Adhesion Molecule 1 (ICAM1), ICAM1 (gene 3383); experiment: BSK_3C_ICAM1: BioMAP Diversity Plus: 3C Assay for Intercellular Adhesion Molecule 1 (ICAM1) Biomarker Activity (AID 2283003); details: primary human endothelial cells (HUVEC); actives raise or lower the signal
Outline: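 Human vascular endothelial primary cells, 3C conditions, 24 h treatment. ICAM-1 by ELISA.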

[3] = BSK_3C_Proliferation: Cell Proliferation Assessment in the BioMAP Diversity Plus: 3C Assay (AID 2283006); details: primary human endothelial cells (HUVEC);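 for AC50: potency may reflect either rise or fall in cell number versus DMSO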
Outline: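 Proliferation of human vascular endothelial primary cells after 48 h dosing, quantified as SRB-stained protein at 560 nm relative to DMSO.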

[4] = target: human RAR-related Orphan Receptor beta (RORb), RORB (gene 6096) (UniProt Q92753); experiment: ATG_RORb_TRANS: Attagene TRANS-FACTORIAL HepG2 Assay for human RAR-related Orphan Receptor beta (RORb) (AID 2283010; active = hit-call score of the fitted dose curve at least 0.9, where 1 is the maximum)
Outline: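 In this TRANS-format test, human HepG2 cells express chimeric NR-Gal4 fusion proteins driving GAL4-UAS reporters. After 24 h dosing, reporter transcripts are measured by fluorescent RT-PCR/capillary electrophoresis, with DMSO as negative control.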

[5] = target: human RAR-related Orphan Receptor gamma (RORg), RORC (gene 6097) (UniProt P51449); experiment: ATG_RORg_TRANS: Attagene TRANS-FACTORIAL HepG2 Assay for human RAR-related Orphan Receptor gamma (RORg) (AID 2283011; active = hit-call score of the fitted dose curve at least 0.9, where 1 is the maximum)
Outline: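 Activity is scored as increase in GAL4-UAS reporter mRNA over DMSO, detected by fluorescent RT-PCR and capillary electrophoresis in HepG2 cells transiently expressing a RORg-Gal4 chimera, 24 h after dosing.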

[6] = target: Retinoic acid receptor RXR-alpha (Homo sapiens) (UniProt P19793); experiment: ATG_RXRa_TRANS: Attagene TRANS-FACTORIAL HepG2 Assay for human Retinoid X Receptor alpha (RXRa) (AID 2283012; active = hit-call score of the fitted dose curve at least 0.9, where 1 is the maximum)
Outline: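 Cells (HepG2) carried transiently transfected GAL4-responsive reporter units. Following a 24 h chemical incubation, reporter mRNA induction was read via RT-PCR fragment analysis; DMSO served as negative control and baseline.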

[7] = target: human Retinoid X Receptor beta (RXRb), RXRB (gene 6257) (UniProt P28702); experiment: ATG_RXRb_TRANS: Attagene TRANS-FACTORIAL HepG2 Assay for human Retinoid X Receptor beta (RXRb) (AID 2283013; active = hit-call score of the fitted dose curve at least 0.9, where 1 is the maximum)
Outline: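 Multiplexed TRANS reporter assay in HepG2; 24 h dosing; reporter mRNA by RT-PCR/CE fluorescence; gain-of-signal relative to DMSO.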

[8] = read-out: E-selectin (Homo sapiens) (UniProt P16581); experiment: BSK_3C_Eselectin: BioMAP Diversity Plus: 3C Assay for Eselectin Biomarker Activity (AID 2283015); details: primary human endothelial cells (HUVEC); actives raise or lower the signal
Outline: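 Human vascular endothelium from umbilical vein is exposed to test chemicals for 24 h. E-selectin levels are read by ELISA and compared with DMSO controls.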

[9] = read-out: Interleukin-1 alpha (IL1a), IL1A (gene 3552); experiment: BSK_BE3C_IL1a: BioMAP Diversity Plus: BE3C Assay for Interleukin-1 alpha (IL1a) Biomarker Activity (AID 2283016); details: primary human bronchial epithelial cells; actives raise or lower the signal
Outline: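 Cultures of primary human bronchial epithelial cells receive test chemical. After 24 h, IL-1a is quantified by ELISA, while parallel wells are fixed in TCA and SRB-stained for total protein. Changes in either direction are fitted relative to DMSO.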

[10] = read-out: Monocyte Chemoattractant Protein-1 (MCP1), CCL2 (gene 6347); experiment: BSK_3C_MCP1: BioMAP Diversity Plus: 3C Assay for Monocyte Chemoattractant Protein-1 (MCP1) Biomarker Activity (AID 2283017); details: primary human endothelial cells (HUVEC); actives raise or lower the signal
Outline: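 Endothelial cells from human umbilical vein are dosed with chemical, cultured 24 h, then assayed for MCP-1 by ELISA; both increases and decreases are modelled against DMSO controls.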

[11] = read-out: Monocyte Chemoattractant Protein-1 (MCP1), CCL2 (gene 6347); experiment: BSK_4H_MCP1: BioMAP Diversity Plus: 4H Assay for Monocyte Chemoattractant Protein-1 (MCP1) Biomarker Activity (AID 2283018); details: primary human endothelial cells (HUVEC); actives raise or lower the signal
Outline: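 Readout: MCP-1 ELISA on compound-treated HUVEC, sampled 24 h post-dosing. Baseline and negative control DMSO; bidirectional fit. Overt toxicity checked alongside by sulforhodamine B protein staining at time of biomarker measurement.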

[12] = read-out: Human Leukocyte Antigen - DR isotype (HLADR), HLA-DRA (gene 3122); experiment: BSK_3C_HLADR: BioMAP Diversity Plus: 3C Assay for Human Leukocyte Antigen - DR isotype (HLADR) Biomarker Activity (AID 2283019); details: primary human endothelial cells (HUVEC); actives raise or lower the signal
Outline: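 Endothelial cells from human umbilical vein are treated with test chemical; after 24 h, HLA-DR levels are measured by ELISA. Data are fitted in both directions using DMSO as the baseline.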

[13] = target: human Peroxisome Proliferator-activated Receptor delta (PPARd), PPARD (gene 5467) (UniProt Q03181); experiment: ATG_PPARd_TRANS: Attagene TRANS-FACTORIAL HepG2 Assay for human Peroxisome Proliferator-activated Receptor delta (PPARd) (AID 2283002; active = hit-call score of the fitted dose curve at least 0.9, where 1 is the maximum)
Outline: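 Read-out: reporter mRNA induction, quantified by fluorescent RT-PCR products resolved by capillary electrophoresis. Human HepG2 liver cells carried transiently transfected Gal4-UAS reporter constructs with chimeric NR-Gal4 fusions. Cells were dosed for 24 h; DMSO served as baseline.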

[14] = target: Nuclear receptor subfamily 1 group I member 2 (Homo sapiens) (UniProt O75469); experiment: ATG_PXR_TRANS: Attagene TRANS-FACTORIAL HepG2 Assay for human Pregnane X Receptor (PXR) (AID 2283008; active = hit-call score of the fitted dose curve at least 0.9, where 1 is the maximum)
Outline: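 Fluorescence intensity of FAM-labelled, HpaI-digested reporter amplicons, separated by capillary electrophoresis, quantifies induction. HepG2 cells with PXR-Gal4 trans-reporter system were exposed 24 h; DMSO defines baseline.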

[15] = target: human Retinoic Acid Receptor beta (RARb), RARB (gene 5915) (UniProt P10826); experiment: ATG_RARb_TRANS: Attagene TRANS-FACTORIAL HepG2 Assay for human Retinoic Acid Receptor beta (AID 2283004; active = hit-call score of the fitted dose curve at least 0.9, where 1 is the maximum)
Outline: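 HepG2, transient MRTU transfection, NR–Gal4 chimera, 24 h treatment; RT-PCR plus CE fluorescence detection of reporter mRNA; gain of signal vs DMSO.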

[16] = target: Retinoic acid receptor alpha (Homo sapiens) (UniProt P10276); experiment: ATG_RARa_TRANS: Attagene TRANS-FACTORIAL HepG2 Assay for human Retinoic Acid Receptor alpha (RARa) (AID 2283005; active = hit-call score of the fitted dose curve at least 0.9, where 1 is the maximum;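 for AC50: potency for increased reporter signal meaning RARa activation over DMSO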)
Outline: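 HepG2 transiently transfected with multiplex GAL4-UAS reporter units including a human RARa–GAL4 chimera; 24 h compound exposure. Reporter mRNA quantified by RT-PCR, 6-FAM labeling and capillary electrophoresis; gain of signal versus DMSO.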

[17] = target: human Retinoic Acid Receptor gamma (RARg), RARG (gene 5916) (UniProt P13631); experiment: ATG_RARg_TRANS: Attagene TRANS-FACTORIAL HepG2 Assay for human Retinoic Acid Receptor gamma (RARg) (AID 2283009; active = hit-call score of the fitted dose curve at least 0.9, where 1 is the maximum;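 for AC50: AC50 is for reporter induction above DMSO meaning RARg activation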)
Outline: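 HepG2, RARg-GAL4 TRANS system, 24 h exposure; reporter mRNA by RT-PCR + CE fluorescence; increase over DMSO.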

[18] = target: human Thyroid Receptor alpha (THRa1), THRA (gene 7067) (UniProt P10827); experiment: ATG_THRa1_TRANS: Attagene TRANS-FACTORIAL HepG2 Assay for human Thyroid Receptor alpha (THRa1) (AID 2283014; active = hit-call score of the fitted dose curve at least 0.9, where 1 is the maximum)
Outline: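 First, HepG2 cells receive multiple GAL4-UAS reporter units and the chimeric receptor. They are then dosed for 24 h, after which RNA is reverse-transcribed, amplified, labelled, HpaI-cut and sized by capillary electrophoresis; gain relative to DMSO is scored.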

[19] = target: Peroxisome proliferator-activated receptor gamma (Homo sapiens) (UniProt P37231); experiment: ATG_PPARg_TRANS: Attagene TRANS-FACTORIAL HepG2 Assay for human Peroxisome Proliferator-activated Receptor-gamma (PPARg) (AID 2283007; active = hit-call score of the fitted dose curve at least 0.9, where 1 is the maximum)
Outline: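 HepG2 cells are transiently transfected with GAL4-UAS reporter units driven by chimeric NR-Gal4 fusions and dosed for 24 h. Reporter mRNA is quantified by RT-PCR, 6-FAM labelling, HpaI digestion and capillary electrophoresis. Induction is scored against DMSO.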

Measured: AC50

human Peroxisome Proliferator-activated Receptor delta (PPARd), PPARD (gene 5467), sequence (Q03181 whole entry, looked up, the tested form may be a part): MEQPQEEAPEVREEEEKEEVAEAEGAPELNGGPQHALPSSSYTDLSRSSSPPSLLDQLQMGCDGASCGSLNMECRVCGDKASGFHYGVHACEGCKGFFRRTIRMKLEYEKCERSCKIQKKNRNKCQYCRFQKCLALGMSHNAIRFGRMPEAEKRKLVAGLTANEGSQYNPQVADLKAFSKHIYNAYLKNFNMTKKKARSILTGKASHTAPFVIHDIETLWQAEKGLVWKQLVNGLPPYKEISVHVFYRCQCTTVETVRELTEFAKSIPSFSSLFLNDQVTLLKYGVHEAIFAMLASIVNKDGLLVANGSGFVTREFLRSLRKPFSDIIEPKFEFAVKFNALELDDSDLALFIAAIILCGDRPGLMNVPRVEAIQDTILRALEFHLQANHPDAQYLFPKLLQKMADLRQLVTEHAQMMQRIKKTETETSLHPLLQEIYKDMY
human Retinoic Acid Receptor beta (RARb), RARB (gene 5915), sequence (P10826 whole entry, looked up, the tested form may be a part): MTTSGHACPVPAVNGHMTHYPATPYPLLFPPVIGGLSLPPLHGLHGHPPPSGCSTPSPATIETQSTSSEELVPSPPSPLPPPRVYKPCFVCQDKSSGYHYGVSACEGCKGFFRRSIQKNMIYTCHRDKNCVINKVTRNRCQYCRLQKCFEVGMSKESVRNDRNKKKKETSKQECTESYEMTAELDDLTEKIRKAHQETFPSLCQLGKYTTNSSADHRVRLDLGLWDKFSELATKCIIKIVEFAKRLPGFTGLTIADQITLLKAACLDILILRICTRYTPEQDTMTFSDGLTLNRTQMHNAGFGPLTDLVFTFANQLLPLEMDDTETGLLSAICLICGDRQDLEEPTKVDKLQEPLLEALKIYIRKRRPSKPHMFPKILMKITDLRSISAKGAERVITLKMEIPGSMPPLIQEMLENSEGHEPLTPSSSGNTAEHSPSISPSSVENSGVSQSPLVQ
Retinoic acid receptor RXR-alpha (Homo sapiens), sequence (P19793 whole entry, looked up, the tested form may be a part): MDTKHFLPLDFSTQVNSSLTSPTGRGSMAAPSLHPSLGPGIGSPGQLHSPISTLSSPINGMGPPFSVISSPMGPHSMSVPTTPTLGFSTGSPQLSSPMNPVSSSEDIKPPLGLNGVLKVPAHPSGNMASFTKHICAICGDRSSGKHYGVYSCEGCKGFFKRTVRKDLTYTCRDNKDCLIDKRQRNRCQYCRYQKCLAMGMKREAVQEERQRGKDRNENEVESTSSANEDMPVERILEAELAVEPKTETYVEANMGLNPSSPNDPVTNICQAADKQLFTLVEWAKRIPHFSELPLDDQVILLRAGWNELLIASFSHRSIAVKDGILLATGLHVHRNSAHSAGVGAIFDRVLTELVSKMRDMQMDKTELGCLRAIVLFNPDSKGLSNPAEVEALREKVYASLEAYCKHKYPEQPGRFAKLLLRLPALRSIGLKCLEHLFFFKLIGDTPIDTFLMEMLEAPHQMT
human Retinoic Acid Receptor gamma (RARg), RARG (gene 5916), sequence (P13631 whole entry, looked up, the tested form may be a part): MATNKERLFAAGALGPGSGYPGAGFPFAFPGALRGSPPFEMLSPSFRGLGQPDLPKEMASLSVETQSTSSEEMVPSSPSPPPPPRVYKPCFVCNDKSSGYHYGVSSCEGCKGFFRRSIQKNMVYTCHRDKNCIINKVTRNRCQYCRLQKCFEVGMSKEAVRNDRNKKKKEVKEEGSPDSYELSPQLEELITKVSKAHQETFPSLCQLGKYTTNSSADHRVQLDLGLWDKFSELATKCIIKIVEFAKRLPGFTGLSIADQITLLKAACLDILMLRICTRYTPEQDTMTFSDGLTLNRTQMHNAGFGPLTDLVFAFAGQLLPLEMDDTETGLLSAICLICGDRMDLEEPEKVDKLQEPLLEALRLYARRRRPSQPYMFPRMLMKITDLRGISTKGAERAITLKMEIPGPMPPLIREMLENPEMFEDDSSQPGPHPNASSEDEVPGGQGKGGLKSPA
E-selectin (Homo sapiens), sequence (P16581 whole entry, looked up): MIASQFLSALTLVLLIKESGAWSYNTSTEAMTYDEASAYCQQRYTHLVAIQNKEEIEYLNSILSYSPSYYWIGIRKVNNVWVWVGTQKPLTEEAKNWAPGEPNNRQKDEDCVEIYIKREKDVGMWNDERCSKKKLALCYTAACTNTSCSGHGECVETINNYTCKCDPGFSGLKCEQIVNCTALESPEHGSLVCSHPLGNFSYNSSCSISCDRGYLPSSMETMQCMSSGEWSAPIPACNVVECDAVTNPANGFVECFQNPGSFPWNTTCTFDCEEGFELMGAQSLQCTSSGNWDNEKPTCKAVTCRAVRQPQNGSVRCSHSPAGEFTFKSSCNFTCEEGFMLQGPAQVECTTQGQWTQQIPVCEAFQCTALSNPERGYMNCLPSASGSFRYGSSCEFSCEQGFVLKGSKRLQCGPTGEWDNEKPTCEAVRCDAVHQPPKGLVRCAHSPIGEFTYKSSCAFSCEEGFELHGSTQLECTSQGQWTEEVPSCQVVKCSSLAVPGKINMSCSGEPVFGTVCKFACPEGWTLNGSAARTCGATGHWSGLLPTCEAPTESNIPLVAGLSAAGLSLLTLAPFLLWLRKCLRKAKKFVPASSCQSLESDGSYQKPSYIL
human RAR-related Orphan Receptor gamma (RORg), RORC (gene 6097), sequence (P51449 whole entry, looked up, the tested form may be a part): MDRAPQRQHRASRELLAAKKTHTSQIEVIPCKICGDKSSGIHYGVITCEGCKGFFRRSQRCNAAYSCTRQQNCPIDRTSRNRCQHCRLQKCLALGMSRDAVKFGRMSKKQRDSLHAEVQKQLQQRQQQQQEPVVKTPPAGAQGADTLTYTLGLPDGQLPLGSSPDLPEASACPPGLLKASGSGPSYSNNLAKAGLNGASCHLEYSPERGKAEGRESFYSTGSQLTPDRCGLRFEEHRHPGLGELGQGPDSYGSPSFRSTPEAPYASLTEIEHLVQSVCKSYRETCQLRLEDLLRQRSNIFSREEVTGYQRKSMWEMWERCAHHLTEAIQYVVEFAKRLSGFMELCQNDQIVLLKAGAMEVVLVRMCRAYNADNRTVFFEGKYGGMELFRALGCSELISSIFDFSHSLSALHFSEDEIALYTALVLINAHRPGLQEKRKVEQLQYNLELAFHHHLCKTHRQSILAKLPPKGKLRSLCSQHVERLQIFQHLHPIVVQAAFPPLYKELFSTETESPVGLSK
human Thyroid Receptor alpha (THRa1), THRA (gene 7067), sequence (P10827 whole entry, looked up, the tested form may be a part): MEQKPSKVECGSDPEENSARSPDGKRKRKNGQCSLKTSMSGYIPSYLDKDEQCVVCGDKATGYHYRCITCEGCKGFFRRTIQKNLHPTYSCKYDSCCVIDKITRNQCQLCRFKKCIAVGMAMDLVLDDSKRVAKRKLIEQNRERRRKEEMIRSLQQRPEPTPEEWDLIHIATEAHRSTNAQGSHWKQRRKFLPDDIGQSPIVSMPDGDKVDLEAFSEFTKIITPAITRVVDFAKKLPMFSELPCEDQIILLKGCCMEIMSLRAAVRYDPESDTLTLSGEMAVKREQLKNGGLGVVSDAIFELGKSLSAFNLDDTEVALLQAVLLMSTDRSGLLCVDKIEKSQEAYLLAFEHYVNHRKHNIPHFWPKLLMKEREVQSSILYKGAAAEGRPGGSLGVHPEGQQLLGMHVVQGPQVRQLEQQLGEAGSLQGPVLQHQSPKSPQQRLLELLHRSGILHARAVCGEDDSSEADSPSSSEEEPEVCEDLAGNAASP
human Retinoid X Receptor beta (RXRb), RXRB (gene 6257), sequence (P28702 whole entry, looked up): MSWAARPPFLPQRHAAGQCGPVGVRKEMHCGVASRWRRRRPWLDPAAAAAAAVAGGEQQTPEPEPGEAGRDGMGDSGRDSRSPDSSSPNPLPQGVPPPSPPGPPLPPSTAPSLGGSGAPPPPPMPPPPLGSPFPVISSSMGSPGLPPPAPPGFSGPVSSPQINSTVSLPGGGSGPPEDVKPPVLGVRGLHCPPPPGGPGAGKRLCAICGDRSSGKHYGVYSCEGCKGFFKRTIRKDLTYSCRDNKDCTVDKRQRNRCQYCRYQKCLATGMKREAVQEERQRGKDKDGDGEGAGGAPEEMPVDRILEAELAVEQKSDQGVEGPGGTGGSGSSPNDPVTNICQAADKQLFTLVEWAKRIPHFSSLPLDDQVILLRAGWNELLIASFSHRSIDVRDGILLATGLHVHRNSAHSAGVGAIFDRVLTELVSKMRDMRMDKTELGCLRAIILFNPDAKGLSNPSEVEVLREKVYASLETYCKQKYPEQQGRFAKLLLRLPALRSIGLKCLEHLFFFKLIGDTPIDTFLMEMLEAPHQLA
Nuclear receptor subfamily 1 group I member 2 (Homo sapiens), sequence (O75469 whole entry, looked up, the tested form may be a part): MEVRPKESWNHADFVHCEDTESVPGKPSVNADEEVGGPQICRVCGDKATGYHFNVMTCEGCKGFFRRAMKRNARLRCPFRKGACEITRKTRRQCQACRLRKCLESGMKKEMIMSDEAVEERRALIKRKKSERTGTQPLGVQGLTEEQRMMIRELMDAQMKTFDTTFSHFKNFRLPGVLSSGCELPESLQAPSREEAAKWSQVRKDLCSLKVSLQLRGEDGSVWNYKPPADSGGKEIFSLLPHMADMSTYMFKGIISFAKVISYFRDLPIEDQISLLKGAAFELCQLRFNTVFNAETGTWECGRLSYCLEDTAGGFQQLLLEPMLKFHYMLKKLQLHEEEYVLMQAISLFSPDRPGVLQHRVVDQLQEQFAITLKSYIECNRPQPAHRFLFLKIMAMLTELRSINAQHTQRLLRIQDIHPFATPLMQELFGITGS
human RAR-related Orphan Receptor beta (RORb), RORB (gene 6096), sequence (Q92753 whole entry, looked up, the tested form may be a part): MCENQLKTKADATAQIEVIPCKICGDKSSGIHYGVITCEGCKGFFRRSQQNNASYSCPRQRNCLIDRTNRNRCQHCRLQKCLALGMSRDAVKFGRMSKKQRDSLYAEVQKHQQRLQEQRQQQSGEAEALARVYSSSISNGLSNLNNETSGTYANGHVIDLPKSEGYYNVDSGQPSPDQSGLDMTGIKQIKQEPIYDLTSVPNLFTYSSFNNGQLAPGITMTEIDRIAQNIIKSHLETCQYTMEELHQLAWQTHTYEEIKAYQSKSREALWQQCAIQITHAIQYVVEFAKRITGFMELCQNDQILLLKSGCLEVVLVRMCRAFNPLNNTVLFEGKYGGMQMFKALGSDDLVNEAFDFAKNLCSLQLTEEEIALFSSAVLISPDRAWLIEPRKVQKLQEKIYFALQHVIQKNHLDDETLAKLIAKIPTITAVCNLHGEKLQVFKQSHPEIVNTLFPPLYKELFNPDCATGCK

O=C(O)CCCCC(=O)O
not listed: [13] | [14] | [15] | [16] | [17] | [18] | [19]
inactive: all other assays above

NC(=O)Cn1c(=O)cc(CCN2CCN(c3nccc4sccc34)CC2)c2ccc(F)cc21
active: [3] 0.148 µM
inactive: [1] | [13] | [2] | [14] | [6] | [8] | [9] | [10] | [11] | [12]

CC1(C)CC(N=C=O)CC(C)(CN=C=O)C1 (stereo unspecified)
inactive: [1] | [2] | [3] | [5] | [8] | [9] | [10] | [11] | [12]

NCCO
not listed: [5] | [13] | [14] | [18] | [19]
inactive: all other assays above

Cc1cccc([N+](=O)[O-])c1C
active: [14] 5.4 µM | [7] 53.4 µM
not listed: [4] | [5] | [13] | [15] | [16] | [19]
inactive: all other assays above

Cc1ccc(N(C)C)cc1
not listed: [4] | [5] | [15] | [16] | [17] | [19]
inactive: all other assays above

O=[N+]([O-])C(CO)(CO)CO
not listed: [4] | [6] | [7] | [13] | [14] | [16] | [17] | [19]
inactive: all other assays above

Cc1cc(=O)[nH]c(=S)[nH]1
not listed: [6] | [14] | [15] | [16] | [17] | [18] | [19]
inactive: all other assays above

CC1=C(/C=C/C(C)=C/C=C/C(C)=C/CO)C(C)(C)CCC1
inactive: [2] | [15] | [9] | [10] | [11]
active: [1] 15.6 µM | [16] 0.073 µM | [3] 27.6 µM | [19] 28.1 µM | [14] 0.28 µM | [17] 0.117 µM | [6] 1.87 µM | [7] 0.474 µM | [8] 19.3 µM | [12] 25.3 µM

CN1CCCC1=O
active: [7] 31.5 µM
not listed: [13] | [18] | [19]
inactive: all other assays above
